“And” between values parts separate entries of the source, which are not always exact repeats. Equal values may be shown once. Among all 360,000 compounds or so, about 2,400 (0.67%) were called active.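 Rule for the calls: active = activation above a run cutoff, the mean activation of all tested compounds plus 3 SD (cut at about 14% in these data); inactive = the rest.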 Shown is part of a subset that was picked to be rich in actives.

In this assay the target is 5-hydroxytryptamine receptor 2A (Mus musculus) (UniProt P35363). Put plainly: activation of mouse 5-HT2A receptor – cell-based, luminescence, primary screen (AID 624169).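 Note: 0% = plate median of compound wells and 100% = 30 µM serotonin.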 The settings on record: CHO-K1 mHTR2A beta-arrestin complementation, at 7.6 µM, stronger effect = higher value, percent of 30 µM serotonin response.
Chain of 5-hydroxytryptamine receptor 2A (Mus musculus) (P35363 whole entry, looked up): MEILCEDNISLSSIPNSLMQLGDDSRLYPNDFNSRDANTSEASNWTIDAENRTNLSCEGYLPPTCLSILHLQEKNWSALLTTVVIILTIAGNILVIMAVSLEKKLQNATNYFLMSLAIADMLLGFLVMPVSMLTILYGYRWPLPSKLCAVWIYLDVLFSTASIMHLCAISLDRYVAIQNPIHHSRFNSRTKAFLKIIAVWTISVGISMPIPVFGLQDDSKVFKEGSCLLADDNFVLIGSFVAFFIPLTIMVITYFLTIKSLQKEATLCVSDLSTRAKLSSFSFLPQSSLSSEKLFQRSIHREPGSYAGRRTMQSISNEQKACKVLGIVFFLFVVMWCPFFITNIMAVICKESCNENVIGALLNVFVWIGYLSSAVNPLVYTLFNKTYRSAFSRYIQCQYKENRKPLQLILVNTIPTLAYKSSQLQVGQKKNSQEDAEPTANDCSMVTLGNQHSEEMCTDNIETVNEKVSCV
As for `COC(=O)[C@@H]1CCCN1C(=O)c1cc(COc2cccc3cccnc23)on1`, the activation is 2.24% (inactive).
Next, `CCCC(=O)N1c2ccc(-c3csc(N)n3)cc2CC1C` (stereo not given): 1.22% (inactive).
`Cc1ccc2nc(NC(=O)C3CCN(S(=O)(=O)c4ccc5c(c4)oc(=O)n5C)CC3)sc2c1`: the activation is -3.71% (inactive).
With `CN1C(=O)c2ccc(NC(=O)c3c(F)c(F)c(F)c(F)c3F)cc2C1=O`, the activation was 5.38% (inactive).
Consider `Cc1nc2ccccc2nc1CC(O)(c1ccccc1)c1ccccc1`, for which the activation is 1.95% (inactive).
As to `CC(=O)c1ccc(NC(=O)C(C)OC(=O)c2ccc(NS(=O)(=O)c3ccc4[nH]c(=O)[nH]c4c3)cc2)cc1` (stereo not given), the activation is -1.56% (inactive).
Regarding `COC(=O)c1ccc(CSc2nnc(NC(C)C)s2)cc1`, the activation is 16% (active).
Consider `CC1CC(=S)Nc2ccccc2N1Cc1ccccc1` (stereo not given), for which the activation is -4.32% (inactive).
As to `Cc1ccc(S(=O)(=O)N2CCN(c3ncnc4ccccc34)CC2)cc1`, the activation was 16.6% (active).
As to `COc1ccc2[nH]c(C)c(CCN(Cc3cccs3)C(=S)Nc3ccccc3OC)c2c1`, the activation was 10.5% (inactive).
On to `COc1ccc2c(c1)C(=C(C#N)C#N)C(=O)N2CCc1ccccc1`, for which the activation is -0.11% (inactive).
`O=C(NCc1ccccc1)[C@@H]1CSC2c3ccccc3C(=O)N21` (stereo not given in full): the activation is 1.3% (inactive).
Regarding `O=C(O)C1C2C=CC(O2)C1C(=O)NCCc1cccc(Cl)c1` (stereo not given), the activation is 21.1% (active).
As to `O=C(NNc1cc(Cl)cc(Cl)c1)c1c(F)cccc1Cl`, the activation is 1.49% (inactive).
Turning to `C[C@@H]1ON(C)[C@H]2C[C@H]3c4cc(N5CCN(C)CC5)ccc4CCN3C(=O)[C@@H]12`, the activation was 29.5% (active).
As for `COc1ccc(C(=O)COC(=O)c2ccc3ccccc3n2)cc1`, the activation was -0.68% (inactive).
On to `CC(=O)c1sc(NC(=O)CCN2C(=O)C3CC=CCC3C2=O)nc1-c1ccccc1` (stereo not given), for which the activation is -2.19% (inactive).
As for `Cc1cc(C)cc(NC(=O)COc2coc(CN3CCN(c4ccccc4)CC3)cc2=O)c1`, the activation was 6.93% (inactive).
Turning to `Cc1c(C(C)(C)O)[nH]c2ccc(C#N)cc12`, the activation is 3.5% (inactive).
For `CCOC(=O)/C=C/c1ccc(C(F)(F)F)cc1S(=O)(=O)NC(C)(C)C`, the activation was -0.74% (inactive).
As for `Cc1ccc2cc(CCNC(=O)c3ccc4c(c3)OCO4)c(=O)[nH]c2c1`, the activation is 5.29% (inactive).
`COc1ccc(-c2nnc(SC(C)C(=O)NC3CC3)o2)cc1` (stereo not given): the activation is -2.06% (inactive).
As to `O=C1CC(c2cccc(Cl)c2)CC(O)=C1C=Nc1ccccc1` (stereo not given), the activation is 20.8% (active).
Next, `COc1ccc(NS(=O)(=O)c2cc(NC(=O)CC(=O)c3ccc([N+](=O)[O-])cc3)ccc2C)cc1`: -2.57% (inactive).
Regarding `O=C(OCc1cn([C@H]2C[C@H](c3ccccc3)N(C(=O)c3cccs3)C[C@@H]2O)nn1)c1ccccc1`, the activation is 0.06% (inactive).
As to `Oc1ccccc1C1=NN(c2ccccc2)C(c2ccccc2)C1` (stereo not given), the activation was 5.22% (inactive).
As to `CC1CCCC(NC(=O)c2cc(-c3ccncc3)nc3ccccc23)C1C` (stereo not given), the activation is -0.93% (inactive).
Consider `COc1cc(OC)c(OC)cc1CN1CCN(C(=O)c2cccc3ccccc23)CC1`, for which the activation is 0.49% (inactive).
Take `COc1ccccc1CN1CCN(Cc2cc(OC)c(OC)cc2OC)CC1`: the activation is 25.8% (active).
For `O=C(NNS(=O)(=O)c1ccccc1C(F)(F)F)c1cc2ncc(C(F)(F)F)cc2s1`, the activation is 2.01% (inactive).
Regarding `COc1ccc(Cn2c(=O)sc3ccccc32)cc1OC`, the activation was 8.35% (inactive).
Regarding `CCOC(=O)[C@]12CCCC=C1N(Cc1ccc3c(c1)OCO3)C(=O)[C@H](CC(=O)N1CCN(C(=O)c3ccco3)CC1)C2`, the activation was 1.52% (inactive).
Take `OCC1(Cc2ccccc2)CCN(Cc2cc3ccccc3o2)CC1`: the activation is 19.6% (active).
Regarding `C/C(=N\NC(=O)COc1c(C)cccc1C)c1cccs1`, the activation was 14.4% (active).
The same measure for `CCOC(=O)/C=c1\s/c(=C\c2ccccc2OC)c(=O)n1CC(=O)N1CCOCC1`: 15.6% (active); for `O=C(CSc1nn(-c2ccc(F)cc2)c(=S)s1)NC1CCS(=O)(=O)C1` (stereo not given): -0.71% (inactive); for `Cc1csc2ncc(C(=O)N(Cc3ccccc3)c3ccccn3)c(=O)n12`: 0.53% (inactive).
On to `CCOC(=O)c1sc(NC(=O)CSc2n[nH]c(CC)n2)nc1C`, for which the activation was -3.89% (inactive).
`CN(c1ccccc1)S(=O)(=O)c1ccc(C(=O)N2CCN(c3ccccc3Cl)CC2)cc1`: the activation was -7.83% (inactive).
On to `COC(=O)c1ccc(-c2c(-c3ccccc3)ncc3cc(OC)c(OC)cc23)cc1`, for which the activation is 6.54% (inactive).
On to `Cc1ccccc1NC(=O)CCOc1ccccc1`, for which the activation is 4.29% (inactive).
On to `S=C(Nc1ccc(Cl)cc1Cl)N1CCCC1`, for which the activation is -3.15% (inactive).
For the compound `Cc1ccc(S(=O)(=O)NCc2ccc(C(=O)NC3CCC(C)CC3)cc2)cc1` (stereo not given), the activation is -3.68% (inactive).
For the compound `CN(C)[C@@H]1C(=O)C(C(N)=O)=C(O)[C@@]2(O)C(=O)C3=C(O)c4c(O)ccc(Cl)c4[C@@H](O)[C@H]3C[C@@H]12`, the activation was 15.9% (active).
As to `CC(C)Oc1ccc(Cc2n[nH]c(=S)n2Cc2ccccc2)cc1Cl`, the activation was 0.66% (inactive).
Consider `Cn1c2c(c(=O)n(C)c1=O)C(c1ccc(O)cc1)Nc1ccccc1O2` (stereo not given), for which the activation is 27% (active).
As for `COc1cc2ccc(C(C)=O)c(O)c2cc1OC`, the activation was -4.06% (inactive).
The same measure for `c1ccc(-c2nnc3n2NC(c2ccc4c(c2)OCO4)S3)cc1` (stereo not given): -0.81% (inactive); for `Cc1cccc(N2CC(C)Cn3c2nc2c3c(=O)n(CC(=O)OCc3ccccc3)c(=O)n2C)c1` (stereo not given): 0.76% (inactive).
On to `CC1CCN(C(=O)COC(=O)c2cc(S(=O)(=O)N3CCOCC3)ccc2Cl)CC1`, for which the activation was -1.57% (inactive).
In the case of `CCN(CC)CCn1cnc2c1c(=O)n(CCOC(=O)c1cc(OC)c(OC)c(OC)c1)c(=O)n2C`, the activation was -1.4% (inactive).
Next, `Cc1cc(C)n(S(=O)(=O)c2cccc([N+](=O)[O-])c2)n1`: 18.4% (active).
On to `C/C(=N/NC(=O)c1ccc(Br)o1)c1ccc(C)o1`, for which the activation was 0.28% (inactive).
Next, `COc1cc(NC(=O)COC(=O)c2cc(S(=O)(=O)N3CCOCC3)ccc2F)cc(OC)c1`: 2.06% (inactive); `COCCN(C(=O)c1ccccc1F)c1c(N)n(Cc2ccccc2)c(=O)[nH]c1=O`: -0.11% (inactive).
Regarding `O=C(O)CN(Cc1ccco1)S(=O)(=O)c1ccc(F)cc1`, the activation was -0.4% (inactive).
Consider `N/C(=N\S(=O)(=O)c1cc(C(F)(F)F)cc(C(F)(F)F)c1)c1cccs1`, for which the activation was 31.8% (active).
Turning to `Cc1ccc(NC(=O)CSc2nnc(CNC(=O)c3ccccc3F)o2)cc1`, the activation was -0.39% (inactive).
Consider `O=C(NCCCN1CCCCCC1)C1CC(=O)N(C2CCCC2)C1` (stereo not given), for which the activation is 2.65% (inactive).
`CCOC(=O)c1cc(-c2sc(NC(=O)c3ccccc3)nc2C)n(CCO)n1`: the activation is -1.86% (inactive).
`COc1ccccc1/C=C/C(=O)NC(=S)N1CCOCC1`: the activation is -0.42% (inactive).
In the case of `Cc1cc(C=O)c(C)n1-c1ccc(NC2CCCCC2)c([N+](=O)[O-])c1`, the activation is 3.39% (inactive).
The same measure for `COc1ccc(NC(=O)CC2COc3ccccc3O2)c(OC)c1` (stereo not given): 2.64% (inactive); for `O=C(NCc1ccccc1Cl)C1CCN(S(=O)(=O)c2cccc3nonc23)CC1`: 0.64% (inactive); for `Cc1ccc(Cn2cc(CN3CC(N4CCN(C)CC4)CS3(=O)=O)nn2)cc1` (stereo not given): -3.17% (inactive).
Next, `COCCCN1C(=O)c2ccc(C(=O)OCC(=O)NCc3ccccc3OC)cc2C1=O`: -1.38% (inactive).
As to `CCOc1cc(CN2CCCC(CO)(Cc3ccc(F)cc3F)C2)ccc1OC` (stereo not given), the activation is -5.38% (inactive).
On to `CCCCN1CC(N2CCN(Cc3cccc(C)c3)CC2)CS1(=O)=O` (stereo not given), for which the activation is 12.1% (inactive).
With `CN(C)C(=O)c1nc2ccc(Cl)cn2c1CN1CCN(c2ncccn2)CC1`, the activation is 1.37% (inactive).
For the compound `Cc1oc2nc(SCC(=O)NCc3cccnc3)nc(N)c2c1C`, the activation was 0.74% (inactive).
As to `COCc1cc(C(C)=O)ccc1OC`, the activation was 2.94% (inactive).
In the case of `COc1cccc(NC(=O)CSc2nnc(-c3cccnc3)o2)c1`, the activation is 14.9% (active).
On to `Cc1ccc(OCCC(=O)OCC(=O)N2c3ccccc3NC(=O)C2(C)C)cc1`, for which the activation was -2.36% (inactive).
On to `COc1cc(OC)cc(C(=O)NNC(=O)CCOc2ccccc2OC)c1`, for which the activation was -0.14% (inactive).
For the compound `CCc1cc(C(c2ccccc2OC)N2CCOCC2)c(NC(=O)c2ccccc2)s1` (stereo not given), the activation is -2.8% (inactive).
For the compound `CC1=NCCN1S(=O)(=O)c1cccc([N+](=O)[O-])c1`, the activation was -2.76% (inactive).
`C[C@H](O)[C@@H]1C(=O)N2CCc3ccc(N4CCOCC4)cc3[C@@H]2C[C@@H]1N(C)C(=O)C(C)(C)C`: the activation was 9.06% (inactive).
As to `Cc1cc(C)n(-c2ccc(NC(=O)C3CCCCN3C(=O)c3cccs3)cc2)n1` (stereo not given), the activation is -0.84% (inactive).
Take `CSc1ncnc2c1ncn2CCCNCc1cccs1`: the activation is 19.2% (active).
Consider `COc1ccc2c(Cl)c(-c3nnco3)sc2c1`, for which the activation was 15.6% (active).
Consider `CC(=O)N1c2ccc(S(=O)(=O)N3CCC(C(=O)NCc4ccc(F)cc4)CC3)cc2CC1C` (stereo not given), for which the activation was 5.7% (inactive).
With `O=C(O)Cc1csc(-c2cccc(Oc3ccccc3)c2)n1`, the activation is 5.47% (inactive) and 2.04% (inactive).
In the case of `O=C(CN(Cc1ccc(Br)cc1)S(=O)(=O)c1ccccc1)NCc1ccncc1`, the activation is -1.63% (inactive).
Regarding `O=C(OCC(=O)N1CCOCC1)c1ccc2ccccc2c1`, the activation was 14.5% (active).
The same measure for `CCOC(=O)c1cc(-c2sc(NC(=O)c3ccccc3)nc2C)n(Cc2ccccc2)n1`: -1.51% (inactive); for `O=C(O)C1C2C=CC(O2)C1C(=O)Nc1ccccn1` (stereo not given): -3.53% (inactive).
As to `Oc1ccc(CN2CCN(c3ncccn3)CC2)cc1`, the activation is 30.1% (active).
For `O=C1CCCc2c1[nH]c1ccc(Br)cc21`, the activation was 1.31% (inactive).
The same measure for `CCSCc1nc(N)nc(NCCc2ccccc2)n1`: -1.03% (inactive).
Take `CC(=O)N1c2ccc(S(=O)(=O)N3CCC(C(=O)NC4CCCC(C)C4C)CC3)cc2CC1C` (stereo not given): the activation was -2.05% (inactive).

Source of the values: PubChem BioAssay AID624169 (The Scripps Research Institute Molecular Screening Center, 2012).
